Shown are actives, neighbours in structure and some others; about 9% of the full set was active somewhere.
JMJD2A Tudor inh: blocks the human JMJD2A Tudor domain; 390,000 tested, 4.4% active; Potency, µM (top dose mostly 114 µM), most hits filed as inhibitors; AlphaScreen JMJD2A-Tudor / H3K4me3 peptide binding; AID 504339; further: nearly all actives have a fitted effect of over 50% in size
HP1b chromo inh: blocks HP1-beta chromodomain binding to methylated histone tails; P83916; AlphaScreen HP1-beta / biotin-H3K9me3 peptide binding; Potency, µM (series often up to 114 µM), actives largely listed as inhibitors; 390,000 tested, 0.56% active; AID 540317; further: nearly all actives have a fitted effect of over 70% in size
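Compound inhibition of the preformed complex between 50 nM HP1-beta and 50 nM biotinylated H3K9me3 peptide was read by AlphaScreen. Buffer was PBS pH 7.4 with 0.01% Tween-20. Incubations ran 30 min at room temperature, with 10 ug/mL donor/acceptor beads.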
PLK1 PBD block: blocks phosphopeptide binding to human PLK1 polo-box domain. P53350. Plk1 PBD binding of FITC phosphopeptide, fluorescence polarization. AID 720504. 360,000 tested, 2.8% active. Potency, µM, hits mostly inhibitors; further: series mostly up to about 57 µM; nearly all actives have a fitted effect of over 65% in size
BAZ2B block: inhibitors of human BAZ2B bromodomain; AID 504333; Potency, µM (doses to about 114 µM), actives largely listed as inhibitors; Q9UIF8; 360,000 tested, 4.4% active; AlphaScreen BAZ2B-H3K14Ac peptide displacement; further: nearly all actives have a fitted effect of over 60% in size
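Complex of BAZ2B and biotin-H3K14Ac (50 nM apiece) forms over 30 min at RT, then faces library compounds up to 110 uM for another 30 min; AlphaScreen beads added, 20 min dark incubation, luminescence read.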
ALOX12 inh: inhibitors of human 12S-lipoxygenase ALOX12. purified 12hLO, xylenol orange hydroperoxide absorbance. Potency, µM (highest dose often 108 µM), hits mostly inhibitors. 580,000 tested, 1.1% active. AID 1671190
Target sequence (P18054 whole entry, looked up): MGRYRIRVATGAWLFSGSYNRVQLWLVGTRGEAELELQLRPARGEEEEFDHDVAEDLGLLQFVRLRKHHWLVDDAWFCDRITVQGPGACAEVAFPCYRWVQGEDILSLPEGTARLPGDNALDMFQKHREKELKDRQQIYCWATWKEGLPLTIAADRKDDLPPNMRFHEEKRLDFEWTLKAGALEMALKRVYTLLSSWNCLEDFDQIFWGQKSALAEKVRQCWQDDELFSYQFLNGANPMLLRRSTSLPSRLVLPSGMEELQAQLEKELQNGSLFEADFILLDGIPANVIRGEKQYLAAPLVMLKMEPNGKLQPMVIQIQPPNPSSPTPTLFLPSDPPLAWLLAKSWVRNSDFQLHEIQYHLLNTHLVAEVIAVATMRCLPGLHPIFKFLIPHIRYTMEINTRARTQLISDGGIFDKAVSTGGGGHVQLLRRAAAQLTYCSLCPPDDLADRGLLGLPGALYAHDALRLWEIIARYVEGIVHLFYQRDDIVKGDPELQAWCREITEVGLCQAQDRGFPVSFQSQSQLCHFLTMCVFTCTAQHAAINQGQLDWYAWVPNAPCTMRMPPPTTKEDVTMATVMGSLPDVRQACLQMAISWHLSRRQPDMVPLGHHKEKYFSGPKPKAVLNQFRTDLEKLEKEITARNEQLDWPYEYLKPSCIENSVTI
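Hydroperoxide product was detected by ferrous iron/xylenol orange as the 573 to 405 nm absorbance ratio. Arachidonic acid at 40 uM (final) was turned over for 30 min at room temperature by 150 nM human 12hLO, pH 7.0 Hepes buffer, after 15 min compound preincubation.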
G9a block: blocks human histone lysine methyltransferase G9a | Q96KQ7 | G9a H3K9 monomethylation, AlphaScreen, 2 h | Potency, µM (top dose mostly 102 µM), actives largely listed as inhibitors | 350,000 tested, 8.8% active; further: nearly all actives have a fitted effect of over 75% in size
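G9a (20 nM) was preincubated 15 min with compound, then reacted 2 h at room temperature with 500 nM biotin-H3K9 peptide and 20 µM SAM. Monomethyl-H3K9 detected by AlphaScreen using anti-H3K9me1 antibody.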
Hits are given with their value; 0 = inactive; ? = inconclusive; - = not tested or not shown; ! = a repeat was not active; [ ] = dose if it differs, or a comment. The call rests on the fitted dose curve; in most records, active means well fitted curve in the direction sought with a large enough effect; inconclusive means small, poorly fitted or top-dose-only effect, or another doubt; inactive means no such curve, though single readings can be large; an effect the other way counts as inactive or inconclusive.

SMILES	JMJD2A Tudor inh	HP1b chromo inh	PLK1 PBD block	BAZ2B block	ALOX12 inh	G9a block
Cc1nc(Cl)cc(CS(=O)(=O)c2ccc(Cl)cc2)n1	0	0	?	79µM	0	?
C=CCNC(=O)C1(S(=O)(=O)c2ccccc2)CC=CC1	0	0	0	0	0	0
CCOc1ccc(CNC(=O)c2ccc3[nH]c(C)c(C)c3c2)cc1OC	0	0	-	?	0	0
CSc1ncc(C(=O)Nc2ccccc2Cl)c(C)n1	0	0	0	0	0	0
Cc1ccc(S(=O)(=O)n2nc(C)c(Br)c2C)c(C)c1C	0	0	0	0	0	71µM
CCOc1cccc(C2C(C(=O)c3ccc(C)o3)=C(O)C(=O)N2CCCn2ccnc2)c1 (configuration not stated)	?	0	0	?	0	0[0.501 µM]
CCN1CCN(c2nc3ccccc3nc2C(C#N)S(=O)(=O)c2ccc(OC)cc2)CC1 (configuration not stated)	-	-	-	-	18µM	-
COc1ccc([N+](=O)[O-])c(C=CC(=O)c2ccccn2)c1	-	-	0	-	0	-
COc1ccc(NC(=O)CCCN2C(=O)CN(C)C2=O)c(OC)c1	50µM	0	0	50µM	0	0[12.7 µM]
CS(=O)(=O)N1C[C@H]2CCN(C(=O)c3ccc4cc[nH]c4c3)C[C@H]21	-	-	-	-	0	-
CSc1ncccc1C(=O)OCC(=O)c1ccc(Br)s1	?	?	19µM	0	0	0
O=S(=O)(Cc1ccccc1)NCc1ccccn1	3.55µM	0	0	0	?	?
CN(C)C[C@@H]1CN(Cc2ccncc2)C[C@H]1NC(=O)C1CC=CC1	-	-	-	-	0	-
CC(C)CNS(=O)(=O)c1ccc(CCC(=O)Nc2ccc3c(c2)OCO3)cc1	0	0	0	0	0	0
CC(c1nc2ccccc2[nH]1)n1c(=O)c(-c2cccs2)nc2ccccc21 (configuration not stated)	-	-	0	-	?	-
COCC(=O)NC[C@H]1OC[C@@H](NC2CCC2)[C@@H]1O	-	-	-	-	0	-
O=C(CCn1c(=S)[nH]c2ccccc2c1=O)Nc1ccc(F)cc1	0	0	0	0	0	0
CC1(O)CC(c2ccc(Cl)cc2)=NN1C(=O)c1ccc([N+](=O)[O-])cc1 (configuration not stated)	0[11.4 µM]	?	0	14.1µM	?	?
COc1ccc(NC(=O)CSc2nccn2Cc2ccccc2)c(OC)c1	0	0	0	?	0	45µM
CCOC(=O)c1c(NC(=O)c2cccc([N+](=O)[O-])c2C(=O)O)sc2c1CCCC2	0	0	?	0	0	0
COc1ccc(C(=O)O/N=C2\CCCc3nonc32)cc1	0	0	0	0	0	0
Cc1cc(C(=O)OCC(=O)N2CC(=O)Nc3ccccc32)c(C)n1-c1ccc(F)cc1	?	0	0	?	0	0
COc1cccc(-c2cc(=O)c3cc(NC(=O)c4ccccc4)ccc3[nH]2)c1	0	0	0	0	0	0
Cc1ccc(NC(=O)Cn2c(O)c(N=NS(=O)(=O)c3ccc(C)cc3)c3ccccc32)cc1	25µM	0	27µM	0	14µM	2.5µM
C=CCNC(=O)C(=O)NCC(c1ccc2c(c1)OCO2)N1CCN(c2ccc(F)cc2)CC1 (configuration not stated)	?	0	24µM	0	0	0
SMILES	JMJD2A Tudor inh	HP1b chromo inh	PLK1 PBD block	BAZ2B block	ALOX12 inh	G9a block
CCc1nc2ccccc2n1CCCCOc1ccccc1C	0	0	-	0	40µM	0
COc1cccc(C2N(Cc3ccccc3)C(=O)C2(F)F)c1OC (configuration not stated)	0	0	0	0	0	0
O=C(O)CCCC(=O)Nc1ccc(N2CCCC2)cc1	?	0	0	0	0	39.8µM
COc1cc(CC(NC(C)=O)C(=O)NC2CCN(C(=O)c3ccc(C)cc3)CC2)cc(OC)c1 (configuration not stated)	0	0	0	0	0	0
COc1ccc2c(c1)C(C)CC(C)(C)N2C(=O)NC1CCCCC1 (configuration not stated)	0	0	0	?	0	44.7µM
COc1cc(C2CC(=O)Oc3ccc(O)cc32)cc(OC)c1OC (configuration not stated)	-	-	-	-	-	16µM
C/C(CCC(=O)O)=N/Nc1ccc([N+](=O)[O-])cc1[N+](=O)[O-]	?	0	0	?	0	?
COc1ccc(C(=O)c2ccc(OC)c3cccc(O)c23)cc1OC	?	0	0	?	0	56µM
COc1ccc(-c2nc3ccccc3nc2-c2ccccc2)cc1	0	0	21µM	0	0	0
O=c1[nH]c(-[n+]2ccccc2)c(/C=N/NC([S-])=Nc2ccccc2)s1	0	0	0	0	0	22.4µM
CC(=O)Nc1cccc(C(=O)N/N=C/c2cccnc2)c1	45µM	0	24µM	0	0	0
O=Cc1cccn1-c1ccc(Cl)c(Cl)c1	-	-	-	-	0	-
COc1ccc(NC(=O)C(CCCCNC(=O)OC(C)(C)C)NC(=O)OCc2ccccc2)cc1 (configuration not stated)	?	0	0	?	?	3.5µM
CCc1ccc(N2Cc3ccccc3C2)cc1	0	0	?	?	0	10µM
CCOC(=O)C1=C(C)N(c2ccccc2)C(=O)/C1=C\c1ccc(O)c(OC)c1	5.01µM	?	?	?	?	3.16µM
Cn1c(-c2cccc3ccccc23)n[nH]c1=S	20µM	0	0	0	0	5µM
CC(=O)c1cc(NC(=O)c2ccc(C)cc2)c(=O)oc1/C=C/N(C)C	0	0	0	0	?	0[12.7 µM]
Cc1ccc(N2CC(C(=O)Nc3nnc(SCCN4CCOCC4)s3)CC2=O)cc1C (configuration not stated)	0	0	0	0	?	0[12.7 µM]
CCOC(=O)c1c(C)[nH]c(C(=O)CSc2nnc(Nc3ccccc3F)s2)c1C	0	0	0	0	0	18µM
O=C(Nc1ccccc1N1CCCCC1)c1ccc([N+](=O)[O-])o1	?	45µM	0	11µM	?	11µM
CCOC(=O)N1CCC(NC(=O)c2sc3nc4n(c(=O)c3c2C)CCCC4)CC1	0	0	0	0	0	0[12.7 µM]
Fc1ccc(/C=N/Nc2ccc3ccccc3c2)c(F)c1	-	-	-	-	2.5µM	-
O=C(Nc1ccc2c(c1)OCO2)c1cc(C2CCCCN2C(=O)OCCF)on1 (configuration not stated)	-	-	0	-	0	-
COc1ccc(NC(=O)c2c(NCc3cccc(F)c3)sc3c2CCCC3)c(OC)c1	?	?	-	25µM	?	10µM
C=CCn1c(SCC)nc2c1c(=O)[nH]c(=O)n2C	-	-	-	-	0	-
Cc1ccc(C(=O)N/C(=C\c2cn(S(=O)(=O)N(C)C)c3ccccc23)C(=O)NCCCn2ccnc2)cc1	?	50.1µM!	29.9µM	?	0	0
O=C(O)Cc1ccc(C(=O)c2ccc(Cl)cc2)s1	0	0	0	0	?	?
Cc1nn(CC(O)CN2c3ccccc3Sc3ccccc32)c(C)c1Br (configuration not stated)	?	?	3.77µM	?	0	?

High-throughput results deposited in PubChem BioAssay by National Center for Advancing Translational Sciences (NCATS).
